Assay results published in ChEMBL document CHEMBL1157539, “Thousands of chemical starting points for antimalarial lead identification” (Nature, 2010).

test system: HepG2; assay: GSK_TCMDC: Percent inhibition of human HepG2 cell line. Test compounds present at 10uM.; format: functional

SMILES	Inhibition [%]
CN1C(=O)C(=NN=C(S)N2CCOCC2)c2ccccc21	57
Cl.N=C(N)Nc1ccc(OCCCCCOc2ccc(NC(=N)N)cc2)cc1	12
Cc1cc(N2CC=CCC2)nc(NC(=N)Nc2ccc(Cl)cc2)n1	0
CCCC(C)NC(=O)C(N)Cc1cccc(I)c1.O=C(O)C(F)(F)F (stereo not given)	11
COc1ccc(Nc2ncc3c(-c4cccc(NC(=O)c5ccc(N)cc5)c4)c[nH]c3n2)cc1OC	83
CC(C)CCCC(C)NC[C@@H](O)[C@H](Cc1ccccc1)NC(=O)c1cc(N2CCCC2=O)cc(N(c2ccccc2)S(C)(=O)=O)c1 (stereo not given in full)	17
COc1cc(Cc2cnc(NCCN3CCNCC3)nc2N)ccc1OCc1ccc(C(F)(F)F)cc1	12
CCc1sc(N2CCC(C)CC2)nc1C(=O)Nc1ccc(F)cc1C(F)(F)F	1
CN(C)CC(=O)N(Cc1ccc(Cl)c(Cl)c1)Cc1csc(-c2ccc(CNCc3ccccc3)cc2)n1.O=C(O)C(F)(F)F	30
CC(=O)Nc1ncc(C(=O)Nc2cccc(-c3cccc(-c4nc5cc(F)ccc5[nH]4)c3)c2)s1	27
C(=N\Nc1nccc2sc(-c3cccnc3)cc12)/c1ccncc1	65
CCc1ccc(CN2CCC(C(=O)Nc3ccc(-c4nc5ccccc5[nH]4)cc3)CC2)o1	29
CCCCCCCn1c(=N)n(CC(O)c2ccc(Cl)c(Cl)c2)c2ccccc21.Cl (stereo not given)	99
Cc1cc(-c2c[nH]c3ncc(-c4cccc5ncccc45)cc23)ccc1C(=O)O.O=C(O)C(F)(F)F	31
CC(CN1CCN(C)CC1)C(=O)Nc1ccc(-c2cccc(-c3nc4cc(C(F)(F)F)ccc4[nH]3)c2)cc1 (stereo not given)	16
COc1ccccc1C1CCN(C2CCC(NC(=O)/C=C/c3cc(F)c(F)cc3F)CC2)CC1 (stereo not given)	39
O=C(NCCN1Cc2ccccc2C1=O)c1ccc(Oc2ccc(C(=O)NCCN3Cc4ccccc4C3=O)cc2)cc1	27
CCC(C)(C)c1ccc(N2C(N)=NC(N)=NC2(C)C)cc1.Cl	40
Cc1cc(CN2CCC(C(=O)Nc3ccc(-c4nc5ccccc5[nH]4)cc3)CC2)oc1C	0
CCCCCCN1CCC(NCc2ccc(CN(C)C)cc2)CC1.O=C(O)C(F)(F)F	18

SMILES	Inhibition [%]
Cc1cccc2nc(-c3cccc(-c4cccc(NC(=O)c5ccncc5)c4)c3)[nH]c12	22
Cc1cc(OCC2CCN(c3ncc(C(=O)NC4CC4)cc3Cl)CC2)ccc1F	16
CC(C)NCc1ccc(-c2ccc(CN3CCCC(c4ccccc4)C3)cc2)c(C(=O)NCC2CCCCC2)c1.O=C(O)C(F)(F)F (stereo not given)	79
COc1cc2c(cc1OCCN1CCC(N3CCCCC3)CC1)N(C(=O)/C=C/c1ccccc1Cl)CC2	36
O=C(Nc1cccc(CN2CCCN(Cc3cccnc3)CC2)c1)c1ccc(Cl)c(Cl)c1.O=C(O)C(F)(F)F	16
N#Cc1ccc(CN2CCC(Oc3ccc(NC(=O)c4ccsc4)cc3Cl)C2)cc1.O=C(O)C(F)(F)F (stereo not given)	29
N#Cc1nc2ccc(OCCN(Cc3ccccc3C(F)(F)F)c3ccc(C#N)c(C(F)(F)F)c3)cc2s1	23
CS(=O)(=O)CCNCc1nc(-c2ccc3c(=O)[nH]cnc3c2)cs1	81
CS(=O)(=O)CCNCc1ccc(-c2ccc3c(Nc4ccc(F)cc4Cl)ccnc3c2)o1	29
O=C(N[C@H]1CCN(Cc2ccc(OCCCN3CCCCC3)cc2)C1)c1ccc2ccccc2c1	8
N=C(NCc1ccc(O)cc1)Nc1nc(-c2ccc(OCCCn3ccnc3)cc2)cs1	13
Cl.c1ccc(COc2ccc(Nc3ncnc4cnc(-c5ccc(CN6CCCCC6)o5)cc34)cc2)cc1	0
CCN(CC)CCNc1c2ccc(Cl)cc2nc2ccc(OC)nc12.Cl	20
CC(C)(C)c1cc2cc(Nc3ccnc4cc(-c5nccs5)ccc34)ccc2[nH]1.Cl	5
CCc1cc(CNC2CCN(CCc3c(F)cnc4ccc(OC)nc34)CC2)cc2c1OCCO2.Cl	46
CN1CCN(Cc2ccc(-c3ccc4c(Nc5ccc(Cl)cc5F)ccnc4c3)o2)CC1	47
CN(CCC1CCN(C(=O)/C=C/c2ccc(Cl)c(Cl)c2)CC1)C1CCC(c2c[nH]c3ccccc23)CC1 (stereo not given)	57
Cc1cc(C2CCN(CCCCNC(=O)c3ccc(NC(=O)c4ccc(Cl)cc4)cc3)CC2)c(C)cc1OCc1ccccn1.Cl	18
Cc1cccc2nc(-c3cccc(-c4cccc(NC(=O)Nc5ccc(Cl)cc5)c4)c3)[nH]c12	23
O=C(NCCCCCN1CCCN(C(=O)Nc2ccc(Cl)c(C(F)(F)F)c2)CC1)C1CC1c1ccc(Cl)c(Cl)c1 (stereo not given)	41
